Laboratory results from PubChem BioAssay AID2417 (National Center for Advancing Translational Sciences (NCATS), 2010).
Hit rate of the full screen: of about 140,000 compounds, about 4,300 (3.1%) were called active. About 21% were inconclusive and are not listed.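 Rule for the calls: active = readout at or below -70, meaning at least 70% loss of cells showing the perinucleolar compartment, a nuclear body marking cancer cells; inconclusive = readout between -30 and a set limit; inactive = the rest.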 For the sample, actives were picked, then their nearest neighbours and some compounds at random.

Assay: High Content Assay for Compounds that inhibit the Assembly of the Perinucleolar Compartment;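 note: plate controls were DMSO wells for no effect and camptothecin positive control wells for full effect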
Conditions: PC3M PTB-GFP, PNC prevalence imaging, 16 h; at 10 µM; active compounds read low
Outline: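 Read-out is percentage of cells bearing a perinucleolar compartment, from automated 20x imaging of fixed, Hoechst-stained PC3M PTB-GFP cells. Cells were seeded 4 h, then exposed 16 h to compound (23 nl of library stock) in duplicate plates.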

| Compound | activity change (PNC), negative = inhibition |
| --- | --- |
| CN1CCCC(OC(=O)COc2ccc(Br)cc2)C1 (configuration not stated) | -86.4% (active) |
| C=CCNC(=O)/C(=C\c1cccc([N+](=O)[O-])c1)NC(=O)c1ccccc1 | 48.8% (inactive) |
| CC(CNc1ccc([N+](=O)[O-])cc1)NC(=O)c1ccccc1Br (configuration not stated) | 3.05% (inactive) |
| Cc1ccc(C)c2[nH]c(=O)c(CCNC(=O)c3cccs3)cc12 | 36.1% (inactive) |
| Cc1cc(C(=O)COC(=O)c2cccs2)c(C)n1-c1c(C)n(C)n(-c2ccccc2)c1=O | -127% (active) |
| CC(=O)c1ccc(NC(=S)NC(=O)CC(C)C)cc1 | 18.7% (inactive) |
| COc1ccc(N2CCN(C3CC(=O)N(c4ccc5c(c4)OCCO5)C3=O)CC2)cc1 (configuration not stated) | -84.9% (active) |
| COc1cc(C2C(N3C(=O)c4ccccc4C3=O)C(=O)N2c2ccc(C)c(C)c2)cc(OC)c1OC (configuration not stated) | 31.7% (inactive) |
| CCOC(=O)c1nc(Nc2ccc(C(=O)OC)cc2)c2ccccc2n1 | -9.55% (inactive) |
| CC(=O)NC1C(Oc2ccc(C)cc2)OC2COC(c3ccco3)OC2C1O (configuration not stated) | -119% (active) |
| NC(=O)COc1ccc2c3c(c(=O)oc2c1)CCCCC3 | -10.3% (inactive) |
| CCOc1ccccc1Nc1nnc(SCc2ccc(C(=O)OC)o2)s1 | 30.2% (inactive) |
| COc1cc(/C=N/O)ccc1OCc1ccc([N+](=O)[O-])cc1 | 15.8% (inactive) |
| CC(C)(C)c1ccc(NC(=O)COC(=O)CCc2nc3ccccc3c(=O)[nH]2)cc1 | -24.2% (inactive) |
| CS(=O)(=O)N(Cc1ccc(Cl)cc1)c1ccc(C(=O)NCCSCc2ccco2)cc1 | 22.9% (inactive) |
| CCOC(=O)c1c(NC(C)=O)sc2c(O)c(Br)ccc12 | -80.8% (active) |
| O=C(CSc1nnc(Nc2ccccc2)s1)Nc1cccnc1Cl | -10.3% (inactive) |
| C/C(=N\NC(=O)c1ccc(CSc2nc(C)cc(C)n2)cc1)C1CCCCC1 | 28.4% (inactive) |
| CC(=O)Oc1cccc(N2C(=O)C3CC=C(Cl)CC3C2=O)c1 (configuration not stated) | -0.248% (inactive) |
| CCOc1ccc(S(=O)(=O)N(CC(=O)NCC(F)(F)F)Cc2ccco2)cc1 | 52.1% (inactive) |
| O=C(COc1ccc(Cl)cc1)Nc1ccccc1CO | -92.3% (active) |
| C=CCNC(=O)/C=C/c1ccc(C(C)C)cc1 | 29.5% (inactive) |
| COc1ccc(/C=C/C(=O)OCC(=O)NCc2cccs2)cc1OC | -1.51% (inactive) |
| NC(=O)c1sc2nc3c(c(-c4ccccc4)c2c1N)CCC3 | -100% (active) |
| Cc1nn(Cc2ccc(F)cc2)c(C)c1NC(=O)c1cccnc1Cl | -102% (active) |

| Compound | activity change (PNC), negative = inhibition |
| --- | --- |
| COc1ccc(NC(=S)NCc2cccs2)c(OC)c1 | -5.37% (inactive) |
| Cc1ccc(/C=N/NC(=O)COc2ccccc2-c2ccccc2)cc1 | -125% (active) |
| Cc1noc(C)c1C(=O)N1CCOCC1 | 0.83% (inactive) |
| CCc1nc(N2CCN(c3nc(C)cc(C)n3)CC2)c2oc3ccccc3c2n1 | -21.5% (inactive) |
| CC(C)n1c(SCC(=O)Nc2ccccc2N2CCCCC2)nc2c1c(=O)n(C)c(=O)n2C | -24% (inactive) |
| COc1cccc(CNCCc2c[nH]c3ccccc23)c1OCc1ccccc1F | 9.41% (inactive) |
| COc1ccc(NS(=O)(=O)c2cc(NC(=O)/C=C/c3cc(OC)c(OC)c(OC)c3)ccc2N2CCCCC2)cc1 | -0.688% (inactive) |
| CCCCN1C(=O)CCC(C(=O)O)C1c1ccc(OC)cc1 (configuration not stated) | 36.8% (inactive) |
| COc1ccc(N2C(=O)CC(N3CCC(C(N)=O)CC3)C2=O)cc1 (configuration not stated) | 19.9% (inactive) |
| Cc1ccc(NC(=O)Cn2cccc2C2=NC(c3ccccc3)CO2)c(C)c1 (configuration not stated) | 17.1% (inactive) |
| Cc1nc(NCc2ccccc2)c(C(N)=O)c2c1COC(C)(C)C2 | -122% (active) |
| COCCNC(=O)c1ccccc1NS(=O)(=O)c1ccc(C)c([N+](=O)[O-])c1 | 33% (inactive) |
| CC1CCCCN1S(=O)(=O)c1ccc(S(=O)(=O)N(CC(=O)Nc2ccccc2)Cc2cccs2)cc1 (configuration not stated) | -17.2% (inactive) |
| O=C(COC(=O)c1c2c(nc3ccccc13)CCCC2)c1ccc(Br)s1 | 17.9% (inactive) |
| CSc1cccc(NC(=O)CSc2ccccc2)c1 | 1.35% (inactive) |
| Cc1ccc(OCC(=O)N/N=C/c2ccncc2)cc1 | 28.2% (inactive) |
| CCNc1nc(NC(C)C)nc(N2CC(=O)N(CC(=O)OCC)C2=N)n1 | 3.87% (inactive) |
| O=C(COC(=O)Cc1ccc(Br)cc1)Nc1c(F)c(F)c(F)c(F)c1F | 16.2% (inactive) |
| Cc1cc(Cl)c(S(=O)(=O)Nc2ccc3c(c2)OCCO3)cc1OCC(N)=O | -121% (active) |
| CCN(CC(=O)NCCc1ccccc1)S(=O)(=O)c1ccc(C)cc1 | -0.956% (inactive) |
| C/C(=N\NC(=O)c1ccc(NS(=O)(=O)c2cccs2)cc1)c1ccc2ccccc2c1 | 3.73% (inactive) |
| COc1cc(/C=C2\SC(=S)N(Nc3ncc(C(F)(F)F)cc3Cl)C2=O)cc(OC)c1OC | 7.84% (inactive) |
| Cc1ccc(CCC(=O)Nc2ncc(Cc3cc(Cl)ccc3Cl)s2)o1 | -88.9% (active) |
| Cc1cccc(N2C(=O)SC(SC(=Nc3ccccc3)Nc3ccccc3)C2=O)c1 (configuration not stated) | 64.7% (inactive) |
| CNS(=O)(=O)c1ccc(N2CCCC2=O)c([N+](=O)[O-])c1 | -24.4% (inactive) |

| Compound | activity change (PNC), negative = inhibition |
| --- | --- |
| CCOC(=O)c1nnn(-c2nonc2-n2cccc2)c1CN1CCC(C(=O)OCC)CC1 | 10.9% (inactive) |
| Cc1cc(N2CCOCC2)nc(-c2ccc(Br)cc2)n1 | -19.2% (inactive) |
| O=C(CN1CCN(S(=O)(=O)c2ccc(Br)cc2)CC1)Nc1ccccc1C(=O)c1ccccc1 | 41.1% (inactive) |
| CN1CCN(c2ccc(S(=O)(=O)N3CCCCC3)cc2NC(=O)Cc2ccccc2F)CC1 | 41.3% (inactive) |
| Cc1ccc(C(C[N+](=O)[O-])c2c(C)cc3ccccn23)cc1 (configuration not stated) | -2.04% (inactive) |
| Cc1ccc(NC(=O)c2oc(=O)c3ccccc3c2-c2ccccc2)c(C)c1 | 36.6% (inactive) |
| O=C(c1cccnc1NCc1ccccc1)N1CCOCC1 | 40.9% (inactive) |
| Cc1cc([N+](=O)[O-])nn1CC(=O)Nc1ccc(Cc2ccncc2)cc1 | -5.96% (inactive) |
| O=C(COc1ncnc2c(Cl)cc(Cl)cc12)N1CCN(S(=O)(=O)c2ccccc2)CC1 | 25.7% (inactive) |
| CCn1c(/C=N/NC(=O)c2ccc(OC)cc2)nc2ccccc21 | 27.2% (inactive) |
| CC1CCN(c2ccc(C(=O)Nc3nnc(C4CC4)s3)cc2[N+](=O)[O-])CC1 | -87.1% (active) |
| CCOc1ccccc1C(=O)NCCCn1ccnc1 | 15.6% (inactive) |
| COc1cc(/C=C(/NC(=O)c2ccc(Cl)cc2Cl)C(=O)O)cc(OC)c1OC | -21.4% (inactive) |
| O=C(N/N=C/c1ccc(O)cc1)/C(=C/c1ccc([N+](=O)[O-])cc1)NC(=O)c1ccccc1 | -101% (active) |
| CCOc1ccc(C(=O)NC2CCN(C(=O)Nc3ccccc3OC)CC2)cc1 | 37.5% (inactive) |
| COc1ccccc1-c1nnc(SCC(=O)Nc2cc(C)on2)o1 | -4.25% (inactive) |
| Cc1ccc(-c2csc(NNC(=O)c3ccccc3)n2)cc1 | -13.8% (inactive) |
| Cc1ccc(NC(=S)NCc2ccccc2Cl)c(C)c1 | 22.9% (inactive) |
| Cc1ccc(C)c(NC(=O)CCC(=O)NNC(=O)c2cccs2)c1 | 30.9% (inactive) |
| COc1ccc(C2CC(=O)Nc3cc(C)c(C)cc32)c(OC)c1OC (configuration not stated) | -26.4% (inactive) |
| COc1ccc(C(=O)Nc2nc(-c3ccc(OC)cc3)c(-c3ccc([N+](=O)[O-])cc3)s2)cc1 | -23.3% (inactive) |
| Cc1ccc(N2C(=O)C(NC(=O)c3c(F)cccc3F)(C(F)(F)F)C3=C2CC(C)(C)CC3=O)cc1 (configuration not stated) | -6.53% (inactive) |
| COC(=O)c1cc(NC(=O)Cc2ccccc2[N+](=O)[O-])ccc1Cl | -21.5% (inactive) |
| COc1cc(NC(=O)Nc2ccc(C)cc2)cc([N+](=O)[O-])c1 | -87.1% (active) |
| CC(C)C1C2=C(CC(C)(C)CC2=O)ON1c1ccccc1 (configuration not stated) | -90.5% (active) |

| Compound | activity change (PNC), negative = inhibition |
| --- | --- |
| CCN(CC)c1ccc(C(=O)N/N=C(\C)c2cccc(OC)c2)cc1 | 14.7% (inactive) |
| CCCCN1C(=O)c2ccc(C(=O)Nc3ccc(S(=O)(=O)N(C)C)cc3)cc2C1=O | -17.6% (inactive) |
| CN1CCC(=NNC(=O)c2ccc(N(Cc3ccc(Cl)cc3)S(C)(=O)=O)cc2)CC1 | -4.47% (inactive) |
| Cc1ccc(C2C3=C(Nc4[nH]n(-c5ccccc5)c(=O)c42)c2ccccc2C3=O)cc1 (configuration not stated) | -4.45% (inactive) |
| Cc1ccc(NC(=O)COC(=O)CCc2nc3ccccc3n2-c2ccccc2)c(C)c1 | 55.5% (inactive) |
| CCOC(=O)c1c(C)[nH]c(=S)c(C#N)c1-c1ccccc1 | 32.4% (inactive) |
| CCc1ccc2c(c1)C(c1ccc([N+](=O)[O-])cc1)=NNC(c1ccccc1)=N2 | 34.2% (inactive) |
| C=CCn1c(SCc2c(C(=O)OC)sc(N)c2C(=O)OC)nnc1-c1ccc(Cl)cc1 | 7.94% (inactive) |
| COc1ccccc1N1N=C(c2cccs2)CC1c1ccccc1 (configuration not stated) | -19.6% (inactive) |
| CCOc1ccc(-c2n[nH]c(=S)n2/N=C/c2cc3c(cc2[N+](=O)[O-])OCO3)cc1 | 25.2% (inactive) |
| CNc1nc(SC)nc(N(C#N)CC(=O)OC)n1 | -100% (active) |
| O=C(CSc1nnc(SCc2ccc(Cl)cc2)s1)N/N=C/c1ccccc1Cl | -24.9% (inactive) |
| CCN1CN(Cc2ccccc2)CNC1=S | -4.78% (inactive) |
| Cn1c2ccccc2c(=O)c2c(=O)n(Cc3ccco3)c(COc3ccccc3)nc21 | -87% (active) |
| COc1ccc(/C(C)=N/NC(=O)CCC(=O)Nc2ccc(Cl)cc2Cl)c(OC)c1 | -10.3% (inactive) |
| COc1ccccc1OCc1ccc(C(=O)N2CCN(C)CC2)o1 | -19.3% (inactive) |
| CCOC(=O)c1c(C)n(C)c2ccc(OC)c(NS(=O)(=O)CC)c12 | -8.82% (inactive) |
| COc1cccc(/C=N/Nc2ncc(C(F)(F)F)cc2Cl)c1O | -85.6% (active) |
| CCN(CC)c1ccc(S(=O)(=O)N2CCOCC2)cc1NC(=O)CSc1cccc[n+]1[O-] | 11.8% (inactive) |
| CCC(CC)C(=O)N1CCN(c2cccc(C)c2C)CC1 | -15.3% (inactive) |
| COCCOC(=O)c1c(C)oc2cc(Br)c(OCC(N)=O)cc12 | -7.11% (inactive) |
| Cc1cc(C(=O)OCC(=O)Nc2nnc(C(C)C)s2)c2ccccc2n1 | 3.82% (inactive) |
